Data published in PubChem BioAssay (NCI).
This is part of a sample that, as a whole, favours compounds with a hit. Of some 79,000 tested, about 15% had one in any assay. The source made the active and inactive calls. Cut-off read from the data, not from the text of the source: active = growth inhibition above about 70%; inactive = the rest.

Legend:
[1] = NCI Yeast Anticancer Drug Screen. Data for the rad52 strain (AID 147);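 note: 0% = growth of vehicle-treated control cultures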; conditions: S. cerevisiae rad52 mutant growth inhibition, active compounds read high
Outline: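 DNA repair-defective yeast; compound exposure; growth scored against vehicle controls.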

[2] = NCI Yeast Anticancer Drug Screen. Data for the wt1 strain (AID 149);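 note: 0% = growth of vehicle-treated wt1 cultures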; conditions: S. cerevisiae wt1 strain (SPY 50644) growth inhibition, active compounds read high
Outline: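 Measured: growth of wt1 yeast under compound versus vehicle treatment, reported as inhibition.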

[3] = NCI Yeast Anticancer Drug Screen. Data for the mgt1 strain (AID 153); conditions: S. cerevisiae mgt1 mutant growth inhibition, active compounds read high
Outline: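 Growth inhibition relative to vehicle controls was scored for the mgt1 yeast strain after compound exposure.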

[4] = NCI Yeast Anticancer Drug Screen. Data for the rad50 strain (AID 155);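 note: 0% = growth of vehicle-only cultures of the same strain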; conditions: S. cerevisiae rad50 strain growth inhibition, active compounds read high
Outline: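 Growth of the mutant yeast was measured after compound exposure and referenced to vehicle-treated cultures.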

[5] = NCI Yeast Anticancer Drug Screen. Data for the mec2-1 strain (AID 157); conditions: S. cerevisiae mec2-1 strain, active compounds read high
Outline: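 Growth inhibition is read against vehicle-treated controls after compound exposure of the mec2-1 yeast strain, which is defective in DNA damage repair or cell cycle control.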

[6] = NCI Yeast Anticancer Drug Screen. Data for the rad14 strain (AID 159);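 note: 0% = growth of vehicle-treated control cultures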; conditions: S. cerevisiae rad14 strain growth inhibition, active compounds read high
Outline: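 Here, inhibition of yeast growth was measured after compound exposure, using a strain with a genetic defect in DNA damage repair and vehicle-treated cultures as the reference.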

[7] = NCI Yeast Anticancer Drug Screen. Data for the sgs1 mgt1 strain (AID 161);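 note: 0% = growth of cultures given vehicle only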; conditions: S. cerevisiae sgs1 mgt1 strain, active compounds read high
Outline: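 This yeast growth screen uses a strain with defined DNA-repair lesions; compound-treated growth is compared with vehicle-treated growth.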

[8] = NCI Yeast Anticancer Drug Screen. Data for the CLN2oe strain (AID 163);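 note: 0% = growth of vehicle-only control cultures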; conditions: S. cerevisiae CLN2oe strain, active compounds read high
Outline: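 Compound-treated yeast; growth vs vehicle ctrl = % inhibition. Genetically altered strain (cell-cycle control).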

[9] = NCI Yeast Anticancer Drug Screen. Data for the cln2 rad14 strain (AID 165);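 note: 0% = growth equal to vehicle treated cultures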; conditions: S. cerevisiae cln2 rad14 strain, active compounds read high
Outline: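 Growth inhibition, relative to vehicle-treated controls, is the read-out. The test organism is a yeast strain with defined genetic alterations, cln2 rad14.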

[10] = NCI Yeast Anticancer Drug Screen. Data for the bub3 strain (AID 167); conditions: S. cerevisiae bub3 mutant strain, active compounds read high
Outline: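 Whole-cell yeast assay. The mutant strain was incubated with compounds, and growth inhibition was determined by comparison with vehicle-treated cells.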

[11] = NCI Yeast Anticancer Drug Screen. Data for the wt2 strain (AID 169);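 note: 0% = growth of vehicle-treated yeast cultures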; conditions: S. cerevisiae wt2 strain growth inhibition, active compounds read high
Outline: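 Compound exposure of yeast; growth compared with vehicle controls; inhibition reported.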

[12] = NCI Yeast Anticancer Drug Screen. Data for the mlh1 strain (AID 171);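 note: 0% = growth of vehicle-treated control cultures of the same strain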; conditions: S. cerevisiae mlh1 strain growth inhibition, active compounds read high
Outline: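 Compounds are applied to a genetically altered yeast strain, and its growth is compared with that of vehicle-treated cultures to give percent inhibition.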

[13] = NCI Yeast Anticancer Drug Screen. Data for the sgs1 strain (AID 173);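 note: 0% = growth of vehicle-only control cultures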; conditions: S. cerevisiae sgs1 mutant, active compounds read high
Outline: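 Compounds applied to genetically altered yeast; growth compared with vehicle-treated cultures to give % inhibition.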

[14] = NCI Yeast Anticancer Drug Screen. Data for the mlh1 rad18 strain (AID 175); conditions: S. cerevisiae mlh1 rad18 strain growth inhibition, active compounds read high
Outline: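 Cells of a genetically altered yeast strain, deficient in DNA damage repair, were treated with compound. Their growth was then compared with that of vehicle-treated cultures to give inhibition.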

[15] = NCI Yeast Anticancer Drug Screen. Data for the rad50EPP+ strain (AID 151);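 note: 0% = growth of vehicle-treated control cultures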; conditions: S. cerevisiae rad50 mutant strain, active compounds read high
Outline: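 rad50EPP+ yeast treated with test compounds. Readout: growth vs vehicle control.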

[16] = NCI Yeast Anticancer Drug Screen. Data for the rad18 strain (AID 177); conditions: S. cerevisiae rad18 mutant growth inhibition, active compounds read high
Outline: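 Compounds are applied to a repair-deficient yeast strain, and growth is compared with that of vehicle-treated cultures to give percent inhibition.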

[17] = at 5.0 µM (retest, dose inferred, filed as 0.5)
[18] = at 50.0 µM (retest, dose inferred, filed as 5.0)

Measured: growth inhibition

S=c1[nH]nc(-c2ccc(Cl)cc2)s1
active: [1]; at 33.0 µM 93% | [1]; at 100.0 µM 97% | [2]; at 33.0 µM 78% | [2]; at 100.0 µM 96% | [3]; at 33.0 µM 83% | [3]; at 100.0 µM 97% | [4]; [17] 73% | [4]; at 33.0 µM 90% | [4]; [18] 99% | [4]; at 50.0 µM 87.2% | [4]; at 100.0 µM 95% | [5]; [17] 72% | [5]; at 33.0 µM 71% | [5]; [18] 99% | [5]; at 50.0 µM 87.8% | [5]; at 100.0 µM 96% | [6]; at 33.0 µM 92% | [6]; at 100.0 µM 97% | [7]; [18] 97% | [8]; at 100.0 µM 95% | [9]; [18] 97% | [10]; at 33.0 µM 81% | [10]; [18] 96% | [10]; at 100.0 µM 96% | [11]; at 100.0 µM 96% | [12]; at 100.0 µM 96% | [13]; at 100.0 µM 94% | [14]; [17] 80% | [14]; [18] 99% | [14]; at 50.0 µM 86%
inactive: [1]; at 1.2 µM 16% | [1]; at 3.7 µM 7% | [1]; at 11.0 µM 23% | [2]; at 1.2 µM -18% | [2]; at 3.7 µM -21% | [2]; at 11.0 µM -25% | [3]; at 1.2 µM 8% | [3]; at 3.7 µM 11% | [3]; at 11.0 µM 12% | [4]; at 1.2 µM -6% | [4]; at 3.7 µM -7% | [4]; at 11.0 µM 21% | [5]; at 1.2 µM 1% | [5]; at 3.7 µM 12% | [5]; at 11.0 µM -15% | [6]; at 1.2 µM -24% | [6]; at 3.7 µM -18% | [6]; at 11.0 µM -16% | [7]; [17] -8% | [8]; at 1.2 µM 6% | [8]; at 3.7 µM 12% | [8]; at 11.0 µM -10% | [8]; at 33.0 µM 55% | [9]; [17] 52% | [10]; at 1.2 µM 23% | [10]; at 3.7 µM 24% | [10]; [17] 27% | [10]; at 11.0 µM 16% | [11]; at 1.2 µM -28% | [11]; at 3.7 µM -21% | [11]; at 11.0 µM -28% | [11]; at 33.0 µM 69% | [12]; at 1.2 µM -16% | [12]; at 3.7 µM -17% | [12]; at 11.0 µM -8% | [12]; at 33.0 µM 67% | [13]; at 1.2 µM -13% | [13]; at 3.7 µM -13% | [13]; at 11.0 µM -16% | [13]; at 33.0 µM 64%

c1ccc(N2N=C3N(c4ccccc4)C2N3c2ccccc2)cc1
active: [1]; at 100.0 µM 93% | [2]; at 100.0 µM 93% | [5]; [18] 98% | [5]; at 100.0 µM 93% | [6]; at 100.0 µM 92% | [7]; at 50.0 µM 81% | [8]; at 100.0 µM 92% | [9]; [18] 75% | [10]; at 33.0 µM 80% | [10]; [18] 81% | [10]; at 50.0 µM 82.5% | [10]; at 100.0 µM 92% | [11]; at 100.0 µM 94% | [12]; at 100.0 µM 93% | [13]; at 100.0 µM 93% | [16]; at 100.0 µM 94%
inactive: [1]; at 1.2 µM -19% | [1]; at 3.7 µM -14% | [1]; at 11.0 µM 4% | [1]; at 33.0 µM 57% | [2]; at 1.2 µM -46% | [2]; at 3.7 µM -41% | [2]; at 11.0 µM -16% | [2]; at 33.0 µM 34% | [15]; at 1.2 µM -13% | [15]; at 3.7 µM -8% | [15]; at 11.0 µM -5% | [15]; at 33.0 µM 6% | [15]; at 100.0 µM 1% | [5]; at 1.2 µM -19% | [5]; at 3.7 µM -22% | [5]; [17] 35% | [5]; at 11.0 µM 3% | [5]; at 33.0 µM 44% | [5]; at 50.0 µM 69.2% | [6]; at 1.2 µM -33% | [6]; at 3.7 µM -36% | [6]; at 11.0 µM -20% | [6]; at 33.0 µM 20% | [7]; [17] -16% | [7]; [18] 57% | [8]; at 1.2 µM -12% | [8]; at 3.7 µM -7% | [8]; at 11.0 µM -10% | [8]; at 33.0 µM 51% | [9]; [17] 28% | [9]; at 50.0 µM 59.5% | [10]; at 1.2 µM -6% | [10]; at 3.7 µM -1% | [10]; [17] 28% | [10]; at 11.0 µM 29% | [11]; at 1.2 µM -17% | [11]; at 3.7 µM -7% | [11]; at 11.0 µM 1% | [11]; at 33.0 µM 44% | [12]; at 1.2 µM -28% | [12]; at 3.7 µM -22% | [12]; at 11.0 µM -7% | [12]; at 33.0 µM 37% | [13]; at 1.2 µM 2% | [13]; at 3.7 µM -29% | [13]; at 11.0 µM 2% | [13]; at 33.0 µM 41% | [16]; at 1.2 µM 12% | [16]; at 3.7 µM 10% | [16]; at 11.0 µM -3% | [16]; at 33.0 µM 60%
